In all, about 350,000 compounds went through this assay and about 31,000 (8.9%) were called active. Roughly 15% stayed inconclusive and do not appear here. Calls follow the shape of the dose curve; as a rule, active = well fitted inhibition curve with a large enough effect; inconclusive = small, poorly fitted or top-dose-only effect; inactive = no such curve, though single readings can be large or run the other way. What follows is part of a selection rich in actives, with near analogues and random picks from the rest.
target: Histone-lysine N-methyltransferase EHMT2 (Homo sapiens) (UniProt Q96KQ7); assay: qHTS Assay for Inhibitors of Histone Lysine Methyltransferase G9a; settings: G9a H3K9 monomethylation, AlphaScreen, 2 h; series mostly up to 59 µM; activity, negative = inhibition: at the top concentration; also: nearly all actives have a fitted effect of over 75% in size
Outline: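 Readings reflect AlphaScreen signal from monomethyl-H3K9 antibody detection. HMT at 20 nM; substrate b-H3K9 500 nM; cofactor SAM 20 uM; 2 h RT reaction; compounds tested as titrations in qHTS with 15 min preincubation.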
% is scaled to controls: 0 for no effect and ±100 for the full control effect; potency is read from the fitted curve at half-maximal effect.

Sequence of Histone-lysine N-methyltransferase EHMT2 (Homo sapiens) (Q96KQ7 913-1193 limits assumed): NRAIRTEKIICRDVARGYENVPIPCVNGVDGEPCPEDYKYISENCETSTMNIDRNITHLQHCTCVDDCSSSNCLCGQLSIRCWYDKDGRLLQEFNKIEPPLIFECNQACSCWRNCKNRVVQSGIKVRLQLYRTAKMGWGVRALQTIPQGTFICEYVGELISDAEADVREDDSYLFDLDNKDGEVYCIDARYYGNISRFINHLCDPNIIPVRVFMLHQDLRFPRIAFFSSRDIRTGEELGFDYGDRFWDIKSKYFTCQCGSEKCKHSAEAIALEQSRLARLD

| SMILES | activity, negative = inhibition | Potency |
| --- | --- | --- |
| CC(=O)CC[C@@H](C)O[C@@H]1OC(C)[C@H](O)CC1O (stereo partly drawn) | 14.8% [at 2.33 µM] (inactive) |  |
| COc1cc(NC(=O)c2cccnc2SC)cc(OC)c1 | 1.95% [at 102 µM] (inactive) |  |
| Cc1ccccc1-c1nc2scc(CCNC(=O)C(=O)Nc3ccc(F)cc3F)n2n1 | 5.22% (inactive) |  |
| O=C(Nc1cccc(-c2nc3ccccc3o2)c1)c1cccc(Br)c1 | -4.65% (inactive) |  |
| CSc1ccccc1NC(=O)CCS(=O)(=O)c1nc(-c2cccs2)cc(C(F)(F)F)n1 |  | 3.16 µM (active) |
| O=C(Oc1ccc([N+](=O)[O-])cc1)c1ccc2ccccc2n1 |  | 12.6 µM (active) |
| Cc1cccc2cc(CN(Cc3cccs3)C(=S)NCc3ccco3)c(=O)[nH]c12 | -9.03% (inactive) |  |
| CCn1cc(NC(=O)Nc2ccc(OC)c(OC)c2)c(C(N)=O)n1 |  | 25.1 µM (active) |
| COc1cc(C(=O)NCC(c2ccco2)N2CCCC2)ccc1OCc1ccccc1 (stereo not drawn) | 2.91% (inactive) |  |
| CN(C)S(=O)(=O)c1ccc(C(=O)NCC2(N3CCOCC3)CCCCC2)cc1 | 0.405% [at 2.33 µM] (inactive) |  |
| CC(C)OC(=O)C(C#N)c1nc2ccccc2nc1N1CCN(Cc2ccccc2)CC1 (stereo not drawn) | 53% (inactive) |  |
| CCc1ccc(S(=O)(=O)Nc2cc3c(cc2N2CCCCC2)n(C)c(=O)c(=O)n3C)cc1 |  | 44.7 µM (active) |
| COc1ccccc1-c1nn(Cc2ccccc2)cc1C(=O)N1CCN(c2ncccn2)CC1 | 21.8% [at 12.7 µM] (inactive) |  |
| COc1ccc(C(CC(=O)Nc2ccc(C)cc2)NC(=O)C(F)(F)F)cc1 (stereo not drawn) |  | 79.4 µM (active) |
| CC(C)(C)OC(=O)N1CCC(c2c(C(=O)NCCc3ccsc3)cnn2-c2ccc(F)cc2F)CC1 | -1.68% (inactive) |  |
| CN(C(=O)COC(=O)c1cc(=O)[nH]c2ccccc12)C1CCCCC1 | -20.6% [at 2.33 µM] (inactive) |  |
| C/C(=N\NC(=S)NCc1ccccc1)C1CCCCC1 |  | 35.5 µM (active) |
| O=C(O)c1cccc(N2C(=O)Nc3ccccc3N2O)c1 | -16.3% (inactive) |  |
| O=C(/C=C/c1ccc(Cl)cc1Cl)NCc1ccco1 | 2.18% [at 0.501 µM] (inactive) |  |
| CCOC(=O)N1CCN(C(=O)c2ccc3c(=O)n(CCc4ccc(OC)c(OC)c4)c(=O)[nH]c3c2)CC1 | -5.11% [at 102 µM] (inactive) |  |
| NS(=O)(=O)c1ccc(NC(=O)COC(=O)c2ccc(Cl)nc2)cc1 | -28.6% [at 102 µM] (inactive) |  |
| Cc1ccc(C)c(S(=O)(=O)c2nnn3c2nc(N2CCOCC2)c2sccc23)c1 | 13.3% (inactive) |  |
| CNC(=S)N/N=C/c1cn(Cc2ccc(C)cc2)c2ccccc12 |  | 44.7 µM (active) |
| CC1C(=O)Nc2ccc(S(=O)(=O)N3CCN(c4ccccc4F)CC3)cc2NC1=O (stereo not drawn) | 7.91% [at 102 µM] (inactive) |  |

| SMILES | activity, negative = inhibition | Potency |
| --- | --- | --- |
| Cc1ccc(S(=O)(=O)N(CCCN(C)C)Cc2ccc3c(c2)OCO3)cc1 | 11.2% [at 102 µM] (inactive) |  |
| COc1ccccc1N1CCN(C(=O)C2CCN(S(=O)(=O)c3c(C)noc3/C=C/c3ccc(C)cc3)CC2)CC1 | 1.43% (inactive) |  |
| Cc1ccc(S(=O)(=O)N2CCN(CC(=O)N/N=C/c3cc([N+](=O)[O-])ccc3Cl)CC2)cc1 | 3.6% [at 102 µM] (inactive) |  |
| O=C1NC(c2cccc(Cl)c2)Nc2ccccc21 (stereo not drawn) | -1.01% [at 102 µM] (inactive) |  |
| Cc1csc(=O)n1CC(=O)OCC(=O)N(CC(C)C)c1c(N)n(Cc2ccccc2)c(=O)[nH]c1=O | 6.53% [at 102 µM] (inactive) |  |
| Cc1ccc(C(=O)Nc2ncccc2C)cc1S(=O)(=O)N1CCOCC1 | 22.2% [at 12.7 µM] (inactive) |  |
| COCC(C)N=CC1=C(O)CC(C)(C)CC1=O (stereo not drawn) | 10.1% (inactive) |  |
| COc1cc(OC)c(C(=O)NCc2ccc3c(c2)OCO3)cc1OC | -3.02% (inactive) |  |
| O=C(N/N=C/c1c(Cl)[nH]c2ccccc12)c1sc2ccccc2c1Cl | 11.9% (inactive) |  |
| O=C1C(=O)N(CCCN2CCOCC2)C(c2ccc([N+](=O)[O-])cc2)/C1=C(\O)c1ccc2c(c1)OCCO2 (stereo not drawn) | -12.3% [at 0.0925 µM] (inactive) |  |
| CC(C)c1ccc(/C=C/C(=O)NCCCN2CCOCC2)cc1 | 13.3% (inactive) |  |
| Cc1ccc(-c2csc(N3CCN(c4cc5c(cc4Cl)nc(-c4ccncc4)n5CCOCCO)CC3)n2)cc1 |  | 50.1 µM (active) |
| Cc1cccc2c1-c1sc(C(=O)Nc3ccc(F)cc3F)cc1CO2 | 28.5% (inactive) |  |
| COCCn1nnnc1C(c1ccccc1Cl)N1CCN(c2ccccc2OC)CC1 (stereo not drawn) | -5.01% (inactive) |  |
| CCOC(=O)CSc1nnc(CNc2nc(-c3ccccc3)cs2)n1C | 2.05% [at 12.7 µM] (inactive) |  |
| O=C(COc1ccccc1)NCc1ccc2c(c1)CCN2C(=O)c1ccc(F)cc1 | -0.362% (inactive) |  |
| Cc1ccc(CSc2nc(-c3ccccc3)c(C#N)c(=O)[nH]2)cc1 | 16.7% [at 2.33 µM] (inactive) |  |
| Cc1ccc(S(=O)(=O)NCCNC(C)c2ccc(Br)cc2)cc1 (stereo not drawn) | -1.1% [at 12.7 µM] (inactive) |  |
| O=C(CSc1ccc(-c2ccco2)nn1)NCc1ccc2c(c1)OCO2 |  | 31.6 µM (active) |
| Cc1nc2ccc(C(=O)N/N=C/c3ccc(O)cc3)cc2[nH]1 |  | 79.4 µM (active) |
| Cc1ccccc1Nc1nn2c(=O)c3ccc(C(=O)NCCc4ccc(Cl)cc4)cc3nc2s1 | -4.26% (inactive) |  |
| O=C(CCSCc1ccccc1F)N1CCN(c2ccc(Cl)cc2)CC1 | -1.72% (inactive) |  |
| O=C(CSc1cccc[n+]1[O-])NCCCc1ccccc1 | 4.67% [at 102 µM] (inactive) |  |
| CN(C)S(=O)(=O)c1ccc(N2CCCC2=O)c([N+](=O)[O-])c1 | 20.3% (inactive) |  |

| SMILES | activity, negative = inhibition | Potency |
| --- | --- | --- |
| Cc1ccc(-c2nc(C)sc2CC(=O)O)cc1 | -39.5% (inactive) |  |
| Nc1ccn(CC(=O)N2CCN(c3ccccn3)CC2)c(=O)n1 | -0.804% [at 0.501 µM] (inactive) |  |
| CCN(CCCNC(=O)c1cc2c(=O)n(CC)c3ccccc3c2s1)Cc1ccccc1 | 2.01% (inactive) |  |
| O=C(Nc1ccccc1F)C(c1ccccc1)N1Cc2ccccc2C1=O (stereo not drawn) | -1.89% (inactive) |  |
| CCC(=O)Nc1ccc2nc(SCC(=O)N3CCc4ccccc43)sc2c1 | 5.3% (inactive) |  |
| FC(F)(F)c1ccc2c3n(nc2c1)CCN=C3c1ccc(Cl)cc1 | 23% [at 2.33 µM] (inactive) |  |
| Cc1csc(SCC(=O)Nc2sccc2C#N)n1 | 2.21% [at 102 µM] (inactive) |  |
| COc1cc(C(=O)N2CCC(c3ccncc3)CC2)cc(OC)c1OC | 10.3% (inactive) |  |
| Cc1cc(NS(=O)(=O)c2ccc(NC(=O)C(C)Oc3cccc(C)c3C)cc2)nc(C)n1 (stereo not drawn) | 53.2% [at 102 µM] (inactive) |  |
| Cc1cc(C)c2nc(-c3cccnc3)cc(C(=O)Nc3ccc(S(=O)(=O)Nc4onc(C)c4C)cc3)c2c1 |  | 50.1 µM (active) |
| O=C(CSc1ccc(-c2ccccn2)nn1)Nc1ccccc1 | -8.09% [at 102 µM] (inactive) |  |
| O=C(CSc1ccc(-c2ccccc2)nn1)NCC1CCCO1 (stereo not drawn) |  | 44.7 µM (active) |
| COc1ccc(CCNC(=S)N2CCN(S(=O)(=O)c3ccc(Cl)cc3)CC2)cc1 | 37.1% [at 102 µM] (inactive) |  |
| Cc1c(C(=O)Nc2ccccn2)oc2ccc(Br)cc12 | 2.88% [at 102 µM] (inactive) |  |
| COc1ccc(C(CNC(=O)c2ccc(NS(=O)(=O)c3ccc(F)c(C)c3)cc2)N(C)C)cc1 (stereo not drawn) | -42.1% [at 102 µM] (inactive) |  |
| COc1ccc(Cl)cc1NC(=O)CCC(=O)c1ccc(C)cc1 | 0.463% (inactive) |  |
| CCCCOC(=O)c1ccc(N2C(=O)CC(N3CCN(C/C=C/c4ccccc4)CC3)C2=O)cc1 (stereo not drawn) | -21.3% [at 102 µM] (inactive) |  |
| COc1cccc(N2CCN(S(=O)(=O)c3ccc4c(c3)CCCN4C(C)=O)CC2)c1 | 3.68% (inactive) |  |
| Cn1c(=O)c2sccc2n2c(CCC(=O)NCc3ccccc3Cl)nnc12 | -1.25% (inactive) |  |
| CCN(C(=O)CSc1ncnc2c1cnn2-c1ccccc1)C1CCS(=O)(=O)C1 (stereo not drawn) | 7.57% [at 0.501 µM] (inactive) |  |
| C=CCNc1nnc(SCC(=O)N2CCCCC2)c2ccccc12 |  | 50.1 µM (active) |
| CCOC(=O)N1CCc2c(sc(NCc3cccc(F)c3)c2C(=O)Nc2ccccc2OCC)C1 |  | 1.41 µM (active) |
| Cc1ccc(CNC(=O)c2cccc3c2C(=O)c2ccc(N4CCC(C)CC4)cc2S3(=O)=O)cc1 | 6.64% [at 0.501 µM] (inactive) |  |
| COc1ccc(C[C@H](C(=O)O)N2C(=O)c3ccc(C(=O)O)cc3C2=O)cc1 | 8.45% [at 12.7 µM] (inactive) |  |

| SMILES | activity, negative = inhibition | Potency |
| --- | --- | --- |
| CCN(CC)c1ccc(S(=O)(=O)N2CCCCC2)cc1NC(=O)C1=COCCO1 | -30.4% [at 102 µM] (inactive) |  |
| CCc1cccc2c(C=C(C#N)C#N)cn(CC(=O)N3CCCCC3)c12 |  | 44.7 µM (active) |
| Cc1cccc(N2CCN(C(=O)CCSCc3ccccc3F)CC2)c1C | 4.33% (inactive) |  |
| CCOc1ccc(NC(=O)Cn2cc(C(=O)c3ccc(C)cc3)c(=O)c3cc4c(cc32)OCCO4)cc1 | 14.7% (inactive) |  |
| CCOc1ccc(N(CC)S(=O)(=O)N2CCCC(C(=O)NCc3ccc(Cl)cc3)C2)cc1 (stereo not drawn) | 3.08% (inactive) |  |
| CCOC(=O)c1c(NC(=S)NC)sc2c1CCCC2 |  | 11.2 µM (active) |
| COc1ccc(COC(=O)c2ccc(Cl)c(S(=O)(=O)N3CCOCC3)c2)cc1F | 18.9% [at 102 µM] (inactive) |  |
| Cc1ccc2nc(COc3cccc(NC(=O)c4ccccc4Cl)c3)cc(=O)n2c1 | 10.2% (inactive) |  |
| CC1=NN(Cc2ccccc2)C(=O)/C1=C/c1ccc(N(C)C)cc1 |  | 10 µM (active) |
| Cc1nnc(SCC(N)=O)n1CC1CCCO1 (stereo not drawn) | -0.186% [at 2.33 µM] (inactive) |  |
| COCCCNC(=O)c1ccc(NC(=O)c2nsc3ccccc23)cc1 | 2.19% (inactive) |  |
| CC(=O)N1CCc2cc(Br)cc(S(=O)(=O)CCC(=O)NCCc3ccc(Cl)cc3)c21 | 9.87% (inactive) |  |
| Cc1cc(C(=O)NNC(=O)c2cccc(S(=O)(=O)N3CCOCC3)c2)c2ccccc2n1 | 8.08% [at 102 µM] (inactive) |  |
| COc1ccc(-c2onc(C)c2C)cc1S(=O)(=O)NCc1cccs1 | 1.71% (inactive) |  |
| C#CC(C)(CC)NC(=O)Cn1nnc(-c2ccc(OCc3c(F)cccc3Cl)cc2)n1 (stereo not drawn) | -5.54% (inactive) |  |
| CC1CCN(C(=S)c2cccc(O)c2)CC1 |  | 14.1 µM (active) |
| C=C(C)C1CC=C(C)/C(=N\NC(=O)CNc2ccccc2OC)C1 (stereo not drawn) |  | 35.5 µM (active) |
| COc1cc(OC)c(N(C)C(=O)c2cc3c(=O)oc4ccccc4c3s2)cc1Cl | 3.37% (inactive) |  |
| CC(=O)Nc1ccc(NC(=O)c2sc3nc4c(c(-c5ccc(C)cc5)c3c2N)CCC4)cc1 | -37.6% (inactive) |  |
| CCOC(=O)c1cc(C(C)C)sc1NC(=O)COC(=O)c1nccnc1N | -18.5% [at 0.501 µM] (inactive) |  |
| COc1ccc(C(C#N)(CC(=O)O)c2cnccn2)cc1OC (stereo not drawn) | 3.29% [at 2.33 µM] (inactive) |  |
